The values below come from PubChem BioAssay (NCATS).

Molecules are shown by their SMILES. Results filed as inconclusive are left out. Calls of active or inactive are those of the source. Unless noted, calls come from the whole dose curve; as a rule, active = well fitted curve in the direction sought with a large enough effect; inconclusive = small, poorly fitted or top-dose-only effect, or another doubt; inactive = no such curve, though single readings can be large; an effect the other way counts as inactive or inconclusive.

Assay [1] deals with Glucocorticoid receptor (Homo sapiens) (UniProt P04150). Nature of the assay: qHTS assay for small molecule agonists of glucocorticoid receptor signaling (AID 588532; active = well fitted curve in the direction sought with a large enough effect in the signal ratio, with a control signal flat; the % refers to the signal ratio;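 note: 100% = dexamethasone at 0.1 µM and 0% = DMSO only wells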). The note with it: HeLa MMTV-bla, beta-lactamase ratio, agonist, 18 h; stronger effect = higher value; percent of dexamethasone control, DMSO zero. The procedure, abridged:
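HeLa GRE-bla reporter cells; 18 h compound exposure at 37 C; 2 h CCF4 loading at room temperature; fluorescence at 460 and 530 nm; EC50 by Hill equation.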

Assay [2] has the same target. The assay is described as follows: qHTS assay for small molecule antagonists of glucocorticoid receptor signaling (AID 588533; active = well fitted inhibition curve with a large enough effect in the signal ratio, with a control signal flat, not every such curve was filed as active; the % refers to the signal ratio; note: % is set by controls: 0 for no effect and ±100 for the full control effect). Conditions: HeLa MMTV-bla, GRE beta-lactamase ratio, antagonist mode, 18 h; series mostly up to 76.8 µM. In short, it runs like this:
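Antagonist-mode qHTS: compound titrations added to GRE-bla HeLa cells, then dexamethasone 2 nM final; 18 h, 37 C. CCF4 FRET fluorescence normalized to dexamethasone and DMSO; IC50 from Hill fit.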

Assay [3] has as its target Vitamin D3 receptor (Homo sapiens) (UniProt P11473). The assay is described as follows: qHTS assay for small molecule antagonists of vitamin D receptor signaling (AID 588541; calls by dose curve;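 note: receptor activated by calcitriol during compound treatment; % is set by controls: 0 for no effect and ±100 for the full control effect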). The note with it: HEK293T VDR-UAS-bla, beta-lactamase ratio, antagonist mode; series mostly up to 76.7 µM. The procedure, abridged:
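VDR-UAS-bla HEK293T cells in 2% charcoal-stripped FBS were stimulated with 1-alpha,25-dihydroxyvitamin D3 (3 nM final) plus compound for 16 h at 37 C. The beta-lactamase CCF4 readout was normalized to 50 nM agonist and DMSO, and Hill fits gave IC50.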

The target is the same in assay [4]. Nature of the assay: qHTS assay for small molecule agonists of vitamin D receptor signaling (AID 588543; calls by dose curve;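 note: 0% = DMSO basal and 100% = reference agonist control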). Conditions: HEK293T VDR-UAS-bla, beta-lactamase ratio, 16 h; series mostly up to 76.8 µM. In short, it runs like this:
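Agonist-mode beta-lactamase reporter: HEK293T VDR-UAS-bla cells in charcoal-stripped 2% FBS, compound series 16 h 37 C, CCF4 2 h RT. EC50 from Hill fit, scaled against DMSO and 50 nM calcitriol control.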

Assay [5] addresses Retinoic acid receptor RXR-alpha (Homo sapiens) (UniProt P19793). The assay is described as follows: qHTS assay for small molecule agonists of retinoid X receptor alpha signaling (AID 588544; calls by dose curve;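 note: 0% = DMSO basal wells and 100% = reference agonist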). Conditions: HEK293T RXRa-UAS-bla, beta-lactamase reporter, 18 h; series mostly up to 76.7 µM.
Assay [6] addresses Thyroid hormone receptor beta (Homo sapiens) (UniProt P10828). The assay is described as follows: qHTS assay for small molecule agonists of thyroid hormone receptor beta signaling (AID 588545; calls by dose curve). Conditions: TR-UAS-bla GripTite HEK 293, beta-lactamase ratio, agonist mode, 18 h; series mostly up to 76.7 µM. In short, it runs like this:
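Agonist activity was read as beta-lactamase CCF4 fluorescence (405 ex, 460/530 em), scaled between DMSO (0%) and 10 nM T3 (100%), then Hill-fitted for EC50 and efficacy. HEK 293 TR-UAS-bla cells in 2% charcoal/dextran FBS medium were exposed 18 h at 37 C.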

A short description of assay [7]: qHTS assay for small molecule antagonists of retinoid X receptor alpha signaling (AID 588546; active = well fitted inhibition curve with a large enough effect in the signal ratio, with a control signal flat, not every such curve was filed as active; the % refers to the signal ratio;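 note: cells stimulated with 9-cis-retinoic acid as agonist; % is set by controls: 0 for no effect and ±100 for the full control effect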). Conditions: HEK293T RXRa-UAS-bla, beta-lactamase ratio, antagonist mode; measured here: W530 green channel, cytotoxicity proxy. In short, it runs like this: (§1)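 Beta-lactamase reporter inhibition, read as CCF4 fluorescence ratio (ex 405, em 460/530 nm) after 2 h at RT. HEK293T UAS-bla cells, 2500/well, were stimulated with 9-cis-RA at 500 or 100 nM final alongside test compound for 18 h at 37 C.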

The nature of assay [8]: qHTS assay for small molecule activators of the p53 signaling pathway (AID 651743; active = well fitted activation curve with a large enough effect in the signal ratio, not every such curve was filed as active; the % refers to the signal ratio; note: % of control where 0% means no effect). The note with it: HCT-116 p53RE-bla, beta-lactamase FRET ratio, 16 h; activation: stronger effect = higher value. In short, it runs like this: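 p53RE-bla HCT-116 cells carrying a beta-lactamase reporter under p53 response elements were exposed to compounds for 16 hours at 37 C. Reporter activity read as fluorescence after 2 hours at room temperature with LiveBLAzer B/G FRET substrate.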

The nature of assay [9]: qHTS assay for small molecule activators of the nuclear factor-kappa B (NF-kB) signaling pathway (AID 651749; active = well fitted activation curve with a large enough effect in the signal ratio; the % refers to the signal ratio; note: % of control where 0% means no effect). Conditions: NF-kB-bla ME-180 cells, beta-lactamase FRET ratio, 16 h; activation: stronger effect = higher value. The procedure, abridged:
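NF-kB-bla ME-180 cells carrying a beta-lactamase reporter under an NF-kB response element, 2,000 cells/well, exposed to compound for 16 hr at 37C; FRET-based beta-lactamase fluorescence read-out of pathway activation.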

Assay [10] is described as follows: qHTS assay for environmental chemicals that activate the Aryl hydrocarbon Receptor (AhR) signaling pathway (AID 651777). Note: % of control where 0% means no effect; nearly all actives have a fitted effect of over 15% in size. The note with it: 1A2-DRE human hepatoma cells, luciferase, 24 h; activation: stronger effect = higher value. The procedure, abridged: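 Luminescence (One-Glo, 30 min, room temperature) reports AhR-driven luciferase in stably transfected human hepatoma cells bearing DRE and CYP1A2 promoter. Cells (1,200/well) were treated with compound for 24 hr at 37 C in qHTS format.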

For assay [11], the target named is Peroxisome proliferator-activated receptor alpha (Homo sapiens) (UniProt Q07869). Nature of the assay: qHTS assay for small molecule agonists of the peroxisome proliferator-activated receptor alpha (PPARalpha) signaling pathway (AID 651778). Note: % of control where 0% means no effect. Conditions: PathHunter PPARalpha complementation, chemiluminescence, 6 h; max response: stronger effect = higher value. In short, it runs like this: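 Enzyme-fragment complementation assay in which ligand-bound PPARalpha translocates and forms an active enzyme that generates chemiluminescence. Cells were plated overnight, exposed to compound for 6 hr at 37 C, and then given detection reagent for 60 min at room temperature.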

A short description of assay [12]: qHTS assay for small molecule agonists of the antioxidant response element (ARE) signaling pathway measured by Nrf2-dependant transcriptional activity (AID 720636; active = well fitted curve in the direction sought with a large enough effect in the repeat runs; an effect the other way counts as inactive or inconclusive; note: % of control where 0% means no effect). The note with it: ARE-luc HepG2, Nrf2 luciferase reporter, 16 h; series mostly up to 92.4 µM. In short, it runs like this: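 Nrf2-dependent transcription read as ONE-Glo luciferase signal from ARE-luc HepG2 reporter cells after 16 hr compound treatment at 37 C, 5% CO2, in assay medium with 1% dialyzed FBS.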

Assay [13] in a line: qHTS assay for small molecule agonists of the antioxidant response element (ARE) signaling pathway measured by Nrf2-dependant transcriptional activity - cell viability counter screen (AID 720653; active = well fitted curve in the direction sought with a large enough effect in the repeat runs; an effect the other way counts as inactive or inconclusive; note: % is set by controls: 0 for no effect and ±100 for the full control effect). Conditions: ARE-bla HepG2 viability, CellTiter-Glo ATP luminescence, 16 h; max response: stronger effect = lower value. The procedure, abridged: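 ARE-bla HepG2 cells treated with compounds for 16 h at 37C; this counter screen measures viability as intracellular ATP by CellTiter-Glo luminescence after 30 min at room temperature.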

A short description of assay [14]: qHTS assay for cell viability of HEK293 cells (AID 743288). Note: % is set by controls: 0 for no effect and ±100 for the full control effect; nearly all actives have a fitted effect of over 50% in size. The note with it: ATP luminescence (CellTiter-Glo), 18 h; max response: stronger effect = lower value. In short, it runs like this: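 Total intracellular ATP, measured with a luciferase-coupled reagent, indicates the number of viable HEK293 cells. Exposure to test chemicals lasts 18 h at 37 C in 1,536-well format at 2,000 cells/well.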

Assay [15] is described as follows: qHTS assay for cell viability of the p53RE-bla HCT-116 cell line (AID 743292). Note: % is set by controls: 0 for no effect and ±100 for the full control effect; nearly all actives have a fitted effect of over 55% in size. Conditions: p53RE-bla HCT-116 viability, ATP luminescence, 16 h; series mostly up to 95 µM. In short, it runs like this:
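ATP-based luminescent viability (CellTiter-Glo, 30 min RT) after 16 h compound treatment at 37 C of p53RE-bla HCT-116 cells, seeded at 4,000 cells/well and rested 5 h before dosing.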

Assay [16] has as its target Nuclear receptor subfamily 1 group I member 2 (Rattus norvegicus) (UniProt Q9R1A7). The assay is described as follows: qHTS assay for small molecule activators of the rat pregnane X receptor (rPXR) signaling pathway (AID 651751; call rule not given here; note: 0% is about no effect). The note with it: rPXR reporter cells, luciferase (One-Glo), 24 h.
A short description of assay [17]: qHTS assay for small molecule activators of the human pregnane X receptor (PXR) signaling pathway (AID 720659; call rule not given here; note: 0% is about no effect). The note with it: DPX-2 HepG2 CYP3A4-luciferase, 24 h; series mostly up to 92.3 µM.
Assay [18] concerns the target Retinoic acid receptor RXR-alpha (Homo sapiens) (UniProt P19793). Nature of the assay: qHTS assay for small molecule antagonists of retinoid X receptor alpha signaling (AID 588546).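 Note: cells stimulated with 9-cis-retinoic acid as agonist; % is set by controls: 0 for no effect and ±100 for the full control effect.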 Conditions: HEK293T RXRa-UAS-bla, beta-lactamase ratio, antagonist mode. The procedure, abridged: as §1
The nature of assay [19]: qHTS assay for small molecule antagonists of peroxisome proliferator-activated receptor delta signaling (AID 588535; active = well fitted inhibition curve with a large enough effect in the signal ratio, with a control signal flat, not every such curve was filed as active; the % refers to the signal ratio;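 for max response: cells co-treated with a PPAR-delta agonist as stimulator during compound exposure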). Conditions: HEK293T PPARd-UAS-bla, beta-lactamase FRET ratio, 18 h; 460 nm channel. The procedure, abridged:
(§2)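 Antagonist-mode beta-lactamase reporter (GeneBLAzer PPAR-delta-UAS-bla) in HEK293T cells, 2% charcoal/dextran FBS, 4000 cells/well. Compound titrations, 18 h at 37 C; CCF4 ratio read, IC50 and efficacy from Hill fits.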

For assay [20], the target named is Peroxisome proliferator-activated receptor delta (Homo sapiens) (UniProt Q03181). The assay is described as above. The note with it: HEK293T PPARd-UAS-bla, beta-lactamase FRET ratio, 18 h; series mostly up to 76.7 µM. In short, it runs like this: as §2
Chain of Peroxisome proliferator-activated receptor delta (Homo sapiens) (Q03181 whole entry, looked up): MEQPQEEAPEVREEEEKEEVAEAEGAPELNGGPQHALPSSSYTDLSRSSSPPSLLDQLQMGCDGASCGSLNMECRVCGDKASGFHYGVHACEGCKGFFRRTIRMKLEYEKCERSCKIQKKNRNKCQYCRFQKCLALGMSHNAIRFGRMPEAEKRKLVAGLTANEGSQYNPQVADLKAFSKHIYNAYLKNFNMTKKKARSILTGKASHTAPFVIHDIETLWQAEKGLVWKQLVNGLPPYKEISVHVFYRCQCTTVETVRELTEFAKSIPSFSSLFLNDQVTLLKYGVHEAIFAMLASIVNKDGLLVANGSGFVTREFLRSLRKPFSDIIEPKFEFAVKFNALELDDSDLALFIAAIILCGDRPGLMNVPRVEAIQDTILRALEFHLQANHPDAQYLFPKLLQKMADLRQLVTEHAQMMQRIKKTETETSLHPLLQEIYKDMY

Chain of Retinoic acid receptor RXR-alpha (Homo sapiens) (P19793 whole entry, looked up): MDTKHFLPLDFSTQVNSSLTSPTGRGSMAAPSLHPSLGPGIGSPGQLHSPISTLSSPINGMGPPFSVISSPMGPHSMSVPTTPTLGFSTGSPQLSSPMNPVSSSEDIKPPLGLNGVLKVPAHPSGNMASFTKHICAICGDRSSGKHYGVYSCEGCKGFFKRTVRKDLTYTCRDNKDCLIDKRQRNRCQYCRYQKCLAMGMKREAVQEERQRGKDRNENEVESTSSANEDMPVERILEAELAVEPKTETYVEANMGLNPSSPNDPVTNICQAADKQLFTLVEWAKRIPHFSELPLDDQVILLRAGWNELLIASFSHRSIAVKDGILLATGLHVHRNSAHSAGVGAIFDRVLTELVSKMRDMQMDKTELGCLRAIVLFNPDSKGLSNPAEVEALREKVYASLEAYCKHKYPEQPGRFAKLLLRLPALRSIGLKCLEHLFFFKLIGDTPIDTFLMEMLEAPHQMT
Chain of Vitamin D3 receptor (Homo sapiens) (P11473 whole entry, looked up): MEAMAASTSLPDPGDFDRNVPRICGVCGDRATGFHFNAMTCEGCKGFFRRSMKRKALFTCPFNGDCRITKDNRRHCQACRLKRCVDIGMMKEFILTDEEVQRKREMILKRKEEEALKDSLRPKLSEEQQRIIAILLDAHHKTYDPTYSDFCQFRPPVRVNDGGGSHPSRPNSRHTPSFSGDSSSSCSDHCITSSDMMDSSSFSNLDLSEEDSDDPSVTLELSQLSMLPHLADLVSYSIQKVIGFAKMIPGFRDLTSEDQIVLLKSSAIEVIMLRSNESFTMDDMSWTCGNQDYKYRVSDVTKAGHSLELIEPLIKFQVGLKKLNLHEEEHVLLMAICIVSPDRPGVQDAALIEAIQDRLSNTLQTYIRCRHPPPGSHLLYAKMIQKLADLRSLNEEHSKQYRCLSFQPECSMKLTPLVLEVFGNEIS
Chain of Glucocorticoid receptor (Homo sapiens) (P04150 whole entry, looked up): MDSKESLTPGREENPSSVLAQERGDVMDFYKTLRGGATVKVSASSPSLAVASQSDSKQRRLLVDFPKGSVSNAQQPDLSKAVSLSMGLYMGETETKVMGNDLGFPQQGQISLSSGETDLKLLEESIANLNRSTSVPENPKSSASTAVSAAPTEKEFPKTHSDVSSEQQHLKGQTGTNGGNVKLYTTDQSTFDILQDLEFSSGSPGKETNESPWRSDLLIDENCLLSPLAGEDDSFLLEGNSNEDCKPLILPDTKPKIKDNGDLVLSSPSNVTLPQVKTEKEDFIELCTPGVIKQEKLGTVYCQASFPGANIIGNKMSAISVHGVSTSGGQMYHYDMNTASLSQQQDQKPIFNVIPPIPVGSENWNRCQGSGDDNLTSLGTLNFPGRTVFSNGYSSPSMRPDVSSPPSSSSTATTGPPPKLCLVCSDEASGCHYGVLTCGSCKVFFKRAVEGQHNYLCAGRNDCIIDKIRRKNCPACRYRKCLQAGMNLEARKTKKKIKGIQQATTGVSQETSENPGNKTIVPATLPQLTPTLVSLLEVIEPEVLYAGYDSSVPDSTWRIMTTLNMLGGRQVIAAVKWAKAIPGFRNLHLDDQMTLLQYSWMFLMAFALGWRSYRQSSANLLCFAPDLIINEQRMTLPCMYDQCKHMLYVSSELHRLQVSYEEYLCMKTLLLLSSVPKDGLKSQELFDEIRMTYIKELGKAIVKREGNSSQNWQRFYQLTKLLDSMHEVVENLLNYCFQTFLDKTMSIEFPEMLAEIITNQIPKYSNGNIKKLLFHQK
Chain of Thyroid hormone receptor beta (Homo sapiens) (P10828 whole entry, looked up): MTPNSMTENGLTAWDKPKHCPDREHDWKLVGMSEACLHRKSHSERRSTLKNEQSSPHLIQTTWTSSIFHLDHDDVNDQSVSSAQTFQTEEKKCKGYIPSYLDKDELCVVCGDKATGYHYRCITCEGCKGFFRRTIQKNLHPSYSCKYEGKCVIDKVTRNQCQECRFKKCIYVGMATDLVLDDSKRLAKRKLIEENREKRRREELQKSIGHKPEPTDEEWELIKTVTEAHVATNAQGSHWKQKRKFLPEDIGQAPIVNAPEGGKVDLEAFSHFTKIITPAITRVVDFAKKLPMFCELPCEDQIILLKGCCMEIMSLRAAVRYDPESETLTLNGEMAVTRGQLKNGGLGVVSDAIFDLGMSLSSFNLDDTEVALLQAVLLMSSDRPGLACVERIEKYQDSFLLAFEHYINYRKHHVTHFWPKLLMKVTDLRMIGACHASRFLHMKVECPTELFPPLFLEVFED
Chain of Nuclear receptor subfamily 1 group I member 2 (Rattus norvegicus) (Q9R1A7 whole entry, looked up): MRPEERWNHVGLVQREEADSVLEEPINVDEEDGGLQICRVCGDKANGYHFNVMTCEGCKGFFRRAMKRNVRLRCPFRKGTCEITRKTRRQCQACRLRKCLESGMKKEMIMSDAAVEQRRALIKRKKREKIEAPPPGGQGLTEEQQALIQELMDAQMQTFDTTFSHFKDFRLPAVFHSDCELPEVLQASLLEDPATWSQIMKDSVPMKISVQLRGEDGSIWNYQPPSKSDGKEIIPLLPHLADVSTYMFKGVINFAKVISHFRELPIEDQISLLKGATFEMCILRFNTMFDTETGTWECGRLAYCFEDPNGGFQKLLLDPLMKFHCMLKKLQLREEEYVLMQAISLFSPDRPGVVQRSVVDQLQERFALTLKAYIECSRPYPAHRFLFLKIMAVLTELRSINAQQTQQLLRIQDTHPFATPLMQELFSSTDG
Chain of Peroxisome proliferator-activated receptor alpha (Homo sapiens) (Q07869 whole entry, looked up, the tested form may be a part): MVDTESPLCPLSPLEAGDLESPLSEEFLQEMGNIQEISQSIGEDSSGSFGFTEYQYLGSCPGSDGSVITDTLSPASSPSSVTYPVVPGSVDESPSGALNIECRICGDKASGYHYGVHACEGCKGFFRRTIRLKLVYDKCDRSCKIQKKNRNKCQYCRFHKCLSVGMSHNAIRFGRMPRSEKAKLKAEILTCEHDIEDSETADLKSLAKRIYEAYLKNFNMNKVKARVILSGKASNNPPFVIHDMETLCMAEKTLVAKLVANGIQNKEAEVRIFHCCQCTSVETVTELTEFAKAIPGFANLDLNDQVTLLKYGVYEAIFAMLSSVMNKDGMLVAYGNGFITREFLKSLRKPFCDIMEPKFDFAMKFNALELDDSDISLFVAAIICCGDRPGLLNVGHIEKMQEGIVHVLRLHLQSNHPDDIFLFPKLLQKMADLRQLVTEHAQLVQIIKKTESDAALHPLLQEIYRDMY

Turning to `CCCCCCCCCCCCCCN(C)C`, the activation in [1] was 12.5% (inactive); in assay [8] it was 5.52% (inactive); in assay [9], -1.59% (inactive); in assay [10], 1.73% (inactive). For the same compound, the Potency entry in [2], in assay [3], in [5], in [6], in assay [12] and in assay [15] was “inactive” in each case. Moreover, the result in assay [4] and in assay [17] was inactive. Further, the max response is -0.764% in assay [7]; -1.88% (inactive) in assay [11]; -6.77% (inactive) in assay [13]; -20.2% (inactive) in assay [14]; -1.42% (inactive) in assay [16].

On to `COC(=O)c1ccc(I)cc1S(=O)(=O)NC(=O)Nc1nc(C)nc(OC)n1`, for which the activation was 7.01% (inactive) in assay [1], -2.48% (inactive) in assay [8] and 2.67% (inactive) in assay [10]. Also, the Potency result in assay [2], in [3], in [5], in assay [6], in [12] and in [15] was “inactive” each time. In addition, the outcome in [4] and in [17] was inactive. Besides, the max response in assay [7] is -4.15%; in assay [18], -12.1% (inactive); in assay [13], -4.44% (inactive); in [14], -13.7% (inactive); in assay [16], 3.28% (inactive).

For the compound `CCOCCOCCOC(C)=O`, the activation in assay [1] is -7.35% (inactive); in [10] it was -0.223% (inactive). Also, the Potency entry in assay [2], in assay [20], in assay [3], in assay [5], in assay [6] and in [15] was “inactive” throughout. Also, the max response is 31.4% in [19]; -12.8% in [7]; 7.1% (inactive) in assay [18]; 0.0175% (inactive) in [11]; 2.87% (inactive) in assay [13]; 0.368% (inactive) in [14]. For the same compound, the max response in assay [16] is 0.7% (inactive). In [17], the call was inactive.

With `CCCCCCCCCCCCN`, the activation in assay [1] is -4.12% (inactive); in [8], -7.19% (inactive); in [9] it was -1.82% (inactive); in [10] it was -1.22% (inactive). Moreover, the Potency entry in [2], in assay [20], in assay [5], in [6], in assay [12] and in [15] was “inactive” each time. The max response in assay [19] is -18.4%; in [7], -2.37%; in [11], -0.939% (inactive); in assay [13], -1.6% (inactive); in assay [14], -1.85% (inactive); in [16], 0.146% (inactive). Moreover, in assay [17], the compound was called inactive.

Consider `O=C(O)CCCCCCC(=O)O`, for which the activation in [1] is -13.8% (inactive); in [8], -5.91% (inactive); in assay [10] it was -0.962% (inactive). The Potency entry in assay [2], in assay [5], in [6], in [12] and in assay [15] was “inactive” each time. Also, the max response in [7] is -8.49%; in assay [18], 2.98% (inactive); in [11] it was -2.36% (inactive); in assay [13] it was -7.95% (inactive); in assay [14], -8.35% (inactive); in [16], -0.548% (inactive). Further, in [17], the outcome was inactive.

Regarding `CCCCC(CC)COC(C)=O` (stereo unspecified), the activation was -0.969% (inactive) in [1] and -1.18% (inactive) in [9]. Besides, the Potency entry in assay [2], in [20], in assay [5], in assay [6], in assay [12] and in assay [15] was “inactive” in each case. In addition, the max response in assay [19] was 8.6%; in assay [7] it was -1.25%; in [11], -0.237% (inactive); in assay [13], 3.74% (inactive); in assay [14] it was -7.43% (inactive); in assay [16], -1.91% (inactive). Also, the call in assay [17] was inactive.
